In PubChem BioAssay one finds z-score and composite z-score data, which are given here for twelve molecules.

Experiment [1] can be described thus: HepG2 liver cancer cell viability effects, profiling panel, resazurin fluorescence, 24 h, PK04 Diversity Set (AID 1172). Further: test concentration not given here. The following applies: higher = more signal.
The nature of experiment [2]: basal S. cerevisiae growth modulation, no modifier, primary screen, OD600, strain BY4716, 24 h, basal condition (AID 1173). The settings on record: OD600, 24 h, higher = more signal, called active from +8 up or from −8 down.
Experiment [3] is described as follows: MM1S myeloma cell viability, profiling panel, resazurin fluorescence, basal, 24 h, PK04 Diversity Set (AID 1174).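 Further: MM1S multiple myeloma cell line; test concentration not given here.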 The settings on record: higher = more signal, called active from +8 up or from −8 down. A general note: Resazurin is reduced to fluorescent resorufin, in cell work by metabolically active cells.
For experiment [4], the target named is Dihydroorotate dehydrogenase (quinone), mitochondrial (Plasmodium falciparum (isolate 3D7)) (UniProt Q08210). In words: PfDHODH enzyme inhibitors, primary screen, biochemical, C-terminal His tag, absorbance 600 nm (AID 1175).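 Further: recombinant parasite enzyme with a five histidine tag at its C terminus; test concentration not given here.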 The settings on record: DCIP absorbance 600 nm, higher = more signal, called active from +8 up or from −8 down.
The nature of experiment [5]: P. aeruginosa biofilm formation inhibitors, primary screen, strain PAO1, LB-PBS medium, absorbance 600 nm (AID 1176). Further: test concentration not given here. The settings on record: P. aeruginosa PAO1 growth/biofilm, A600, 12 h; higher = more signal.
Experiment [6] in a line: S. cerevisiae RM11-1a growth modifiers, primary screen, strain RM11-1a, OD600, basal, 24 h (AID 1177).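 Further: cultures grown under basal conditions with no added stressor; test concentration not given here.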 The following applies: OD600, 24 h, higher = more signal, called active from +8 up or from −8 down.
Experiment [7] in a line: E. coli acrAB mutant growth effects, primary screen, E. coli filamentation inducers, strain DRC39, OD650, 24 h (AID 1178).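 Further: growth measured as culture turbidity by optical density at 650 nm; test concentration not given here.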 The settings on record: higher = more signal, called active from +8 up or from −8 down.
Experiment [8] in a line: E. coli acrAB mutant growth effects, primary screen, E. coli filamentation inducers, strain DRC39, OD650, 48 h (AID 1179).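 Further: screen aims at cell division blockers that make cells filament.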 The following applies: E. coli DRC39 delta-acrAB growth, higher = more signal, called active from +8 up or from −8 down.
Experiment [9] is described as follows: RPMI8226 myeloma cell viability, profiling panel, resazurin fluorescence, basal, 24 h, PK04 Diversity Set (AID 1180).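 Further: RPMI8826 multiple myeloma cell line at 5000 cells per well; test concentration not given here.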 The settings on record: higher = more signal.
Experiment [10] concerns the target E3 ubiquitin-protein ligase XIAP (Homo sapiens) (UniProt P98170). In words: XIAP binders, primary screen, biophysical, small-molecule microarray, fluorescence 635 nm (AID 1181).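 Further: score merges 667 nm emission and signal to noise over triplicate slides.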 The following applies: small-molecule microarray binding, higher = more signal.

Active and inactive are the calls of the source. Unless noted, how the calls were made is not given here.

Chain of E3 ubiquitin-protein ligase XIAP (Homo sapiens) (P98170 whole entry, looked up): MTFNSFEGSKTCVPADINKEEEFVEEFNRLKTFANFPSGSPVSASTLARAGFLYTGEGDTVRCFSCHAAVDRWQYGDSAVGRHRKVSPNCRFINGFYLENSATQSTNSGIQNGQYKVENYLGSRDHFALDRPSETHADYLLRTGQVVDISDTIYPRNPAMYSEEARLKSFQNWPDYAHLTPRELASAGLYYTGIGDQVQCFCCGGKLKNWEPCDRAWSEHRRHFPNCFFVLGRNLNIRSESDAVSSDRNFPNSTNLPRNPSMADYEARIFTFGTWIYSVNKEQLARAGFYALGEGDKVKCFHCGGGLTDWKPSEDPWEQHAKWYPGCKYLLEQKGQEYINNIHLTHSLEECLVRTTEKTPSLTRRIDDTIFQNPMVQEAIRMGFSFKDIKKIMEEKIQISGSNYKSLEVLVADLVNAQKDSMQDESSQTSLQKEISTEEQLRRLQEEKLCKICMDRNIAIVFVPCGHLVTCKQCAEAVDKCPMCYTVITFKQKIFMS
Chain of Dihydroorotate dehydrogenase (quinone), mitochondrial (Plasmodium falciparum (isolate 3D7)) (Q08210 whole entry, looked up): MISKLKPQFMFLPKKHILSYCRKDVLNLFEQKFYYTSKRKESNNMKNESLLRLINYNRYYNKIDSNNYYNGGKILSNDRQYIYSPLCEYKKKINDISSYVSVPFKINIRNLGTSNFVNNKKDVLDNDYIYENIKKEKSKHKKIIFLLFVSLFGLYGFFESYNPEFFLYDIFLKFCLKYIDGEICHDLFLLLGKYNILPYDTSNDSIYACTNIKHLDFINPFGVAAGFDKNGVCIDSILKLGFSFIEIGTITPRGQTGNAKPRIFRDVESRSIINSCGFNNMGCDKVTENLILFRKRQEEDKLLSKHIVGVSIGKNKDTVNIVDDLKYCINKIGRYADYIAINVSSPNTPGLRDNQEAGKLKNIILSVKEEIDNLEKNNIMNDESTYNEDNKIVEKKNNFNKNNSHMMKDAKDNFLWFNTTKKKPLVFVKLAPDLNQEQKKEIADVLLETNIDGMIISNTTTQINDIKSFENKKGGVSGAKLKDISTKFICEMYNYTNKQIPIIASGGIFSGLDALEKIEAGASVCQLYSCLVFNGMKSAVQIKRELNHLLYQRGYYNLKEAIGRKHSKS

Consider `[N-]=[N+]=NCc1ccccc1[C@H]1OC(c2ccc(OCCCO)cc2)=N[C@@]1(CCS(=O)(=O)c1ccccc1)C(=O)N1CCOCC1`, for which the z-score in [1] was -0.0894; in experiment [2], 0.798 (inactive); in [3], -0.306 (inactive); in experiment [5] it was 0.631 (inactive); in [6] it was 0.686 (inactive); in experiment [7], 0.186 (inactive). The z-score is -0.109 (inactive) in experiment [8] and -0.8 in experiment [9]. The composite z-score was 0.274 (inactive) in experiment [4] and -0.309 in experiment [10].

Regarding `O=C(OCCF)C1=CCC(c2cccc(Cl)c2)O1` (stereo not given), the z-score was -0.185 in experiment [1]; -2.59 (inactive) in experiment [2]; 0.0509 (inactive) in experiment [3]; -0.212 (inactive) in [5]; -1.56 (inactive) in experiment [6]; -0.18 (inactive) in experiment [7]. Also, the z-score in experiment [8] was 0.443 (inactive); in experiment [9], 0.122. Moreover, the composite z-score in experiment [4] was -1.71 (inactive); in experiment [10], 0.0176.

Take `CC(c1ccccc1)C(O)C1C=CC2C(=O)NC(=O)C2N1Nc1ccccn1` (stereo not given): the z-score in experiment [1] was -0.987; in experiment [2] it was 1.34 (inactive); in [3], -0.757 (inactive); in experiment [5], 1.33 (inactive); in [6] it was 1.27 (inactive); in [7], 0.15 (inactive). The z-score in experiment [8] is 0.226 (inactive); in experiment [9] it was -0.806. Besides, the figures for the composite z-score in [4] and in experiment [10] were 0.865 (inactive) and 0.0049, respectively.

Turning to `CC(C)c1ccc(NN2C(C(O)c3cccc(O)c3)C=CC3C(=O)N(c4ccccc4)C(=O)C32)cc1` (stereo not given), the z-score in experiment [1] is -0.546; in [2], -0.914 (inactive); in experiment [3], -0.501 (inactive); in experiment [5] it was 0.186 (inactive); in [6], 1.63 (inactive); in experiment [7], -0.0564 (inactive). The z-score in experiment [8] is -0.063 (inactive); in [9], -0.111. For the same molecule, the figures for the composite z-score in experiment [4] and in experiment [10] were 0.523 (inactive) and 0.42, respectively.

On to `O=C1O[C@@H](c2ccccc2)[C@@H](c2ccccc2)N2[C@@H](c3ccc(OCCO)cc3)[C@]3(C(=O)Nc4ccc(C#CC5=CCCCC5)cc43)[C@@H](C(=O)O)[C@H]12`, for which the z-score in [1] was 0.332; in experiment [2], -0.734 (inactive); in experiment [3], -1.5 (inactive); in experiment [5], 2.07 (inactive); in [6], 1.44 (inactive); in experiment [7], 0.448 (inactive). In addition, the values for the z-score in experiment [8] and in experiment [9] were 0.0447 (inactive) and -1.43, respectively. Besides, the values for the composite z-score in [4] and in experiment [10] were -13.5 (active) and 0.104, respectively.

On to `O=C1O[C@H](c2ccccc2)[C@H](c2ccccc2)N2[C@H]1[C@@H](C(=O)O)[C@]1(C(=O)Nc3ccc(C#CC4=CCCCC4)cc31)[C@H]2c1ccc(OCCO)cc1`, for which the z-score was 0.732 in experiment [1]; 0.0899 (inactive) in experiment [2]; 0.533 (inactive) in experiment [3]; 3.39 (inactive) in [5]; 1.26 (inactive) in [6]; 0.668 (inactive) in [7]. Besides, the results for the z-score in [8] and in experiment [9] were -0.175 (inactive) and -0.219, respectively. For the same molecule, the values for the composite z-score in experiment [4] and in experiment [10] were -14.1 (active) and -0.271, respectively.

In the case of `COC(=O)[C@@]1(Cc2ccccc2)[C@H]2c3cc(C(=O)N4CCCC4)n(Cc4ccc(C)o4)c3C[C@H]2CN1C(=O)c1ccccc1`, the z-score in [1] was -1.59; in [2], 0.476 (inactive); in experiment [3] it was -1.5 (inactive); in experiment [5], 0.399 (inactive); in experiment [6], -0.219 (inactive); in [7], -0.691 (inactive). In addition, the z-score in [8] was -0.471 (inactive); in experiment [9], -2.47. For the same molecule, the results for the composite z-score in experiment [4] and in [10] were -0.376 (inactive) and 0.0632, respectively.

Take `COC(=O)[C@@]1(Cc2ccc(OC)cc2)[C@H]2c3cc(C(=O)N4CCCC4)n(Cc4ccccn4)c3C[C@H]2CN1C(=O)c1ccccc1`: the z-score in experiment [1] is -1.73; in experiment [2] it was 2.39 (inactive); in experiment [3], -1.07 (inactive); in [5], 0.743 (inactive); in [6] it was 1.13 (inactive); in experiment [7], -0.564 (inactive). Further, the z-score in [8] is 0.147 (inactive); in experiment [9] it was -2.2. The composite z-score in experiment [4] is 0.81 (inactive); in [10], 0.0379.

On to `COCCOC(=O)N1C(=O)[C@@]2(c3cc(C#CCNC(N)=O)ccc31)[C@H](c1ccc(OCCO)cc1)N1[C@H](c3ccccc3)[C@H](c3ccccc3)OC(=O)[C@H]1[C@@H]2C(=O)N1CCc2cc(OC)c(OC)cc2C1`, for which the z-score in experiment [1] was 0.358; in experiment [2], 2.29 (inactive); in experiment [3] it was 0.296 (inactive); in experiment [5], 2.26 (inactive); in [6] it was 3.21 (inactive); in experiment [7], 0.583 (inactive). Also, the z-score in [8] is 0.582 (inactive); in experiment [9], 0.665. The composite z-score is -0.597 (inactive) in experiment [4] and -0.0999 in [10].

`O=C(O)[C@@]1(Cc2ccccc2)N=C(c2ccc(OCCCO)cc2)O[C@H]1c1ccccc1`: the z-score in experiment [1] is 0.712; in experiment [2], -1.12 (inactive); in experiment [3] it was 0.551 (inactive); in [5], -0.692 (inactive); in [6], 0.291 (inactive); in experiment [7], 0.24 (inactive). Also, the z-score in [8] was 1.34 (inactive); in experiment [9], 0.655. For the same molecule, the composite z-score in [4] is 1.22 (inactive); in experiment [10], -0.0095.

As to `CC(C)N1CC=CC23O[C@@H]4C=CCOC(=O)[C@@H]4[C@H]2C(=O)N(CCO)[C@@H]3C1=O` (stereo not given in full), the z-score is 0.545 in experiment [1]; 0.684 (inactive) in experiment [2]; 0.813 (inactive) in [3]; 0.0683 (inactive) in experiment [5]; 0.445 (inactive) in experiment [6]; 0.173 (inactive) in experiment [7]. The z-score was 0.0539 (inactive) in [8] and 0.393 in experiment [9]. Besides, the composite z-score in [4] is -1.12 (inactive); in experiment [10], 0.0368.

As for `COC(=O)C1=CC(CCCO)=CC(C2CC2)N(Cc2sc3ccccc3c2Cl)C=C1C(=O)OC` (stereo not given), the z-score is -0.908 in experiment [1]; -1.32 (inactive) in experiment [2]; -0.944 (inactive) in experiment [3]; -0.0065 (inactive) in [5]; 1.61 (inactive) in experiment [6]; 0.386 (inactive) in experiment [7]. For the same molecule, the z-score in experiment [8] was -0.444 (inactive); in experiment [9] it was -0.691. For the same molecule, the composite z-score was -4.56 (inactive) in experiment [4] and -0.0172 in [10].
